The list is not random: actives were taken first. Their share in the collection is about 4.1%.
PRMT1 inh – inhibitors of human PRMT1 | Q99873 | recombinant PRMT1, activity-based probe fluorescence polarization | inhibition, % at 2.79 µM | actives 1.3% (n = 370,000) | AID 652257;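 active = inhibition above about 21% made by adding two undisclosed values, limit read from the data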
ABHD5 PLIN5 PPI – ABHD5-PLIN5 protein interaction inhibition | Split G. princeps luciferase complementation, luminescence, 4 h | inhibition, % at 4 µM | actives 0.78% (n = 360,000) | AID 602281;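 active = inhibition above the mean inhibition across every tested compound plus 3 SD, cut at about 22% in these data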;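 also: 0% = DMSO only wells and the 100% control is not disclosed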
rCAG binder – binds r(CAG) RNA repeats; r(CAG) RNA repeat, TO-PRO-1 dye displacement fluorescence; inhibition, % at 3 µM; actives 1.3% (n = 370,000);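 active = inhibition above the plate cutoff, the mean of all test compounds on that plate plus 3 SD, cut at about 35% in these data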;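 also: 0% = DMSO alone and 100% = 100 µM mitoxantrone as full dye displacement; higher means more dye released from RNA so lower well fluorescence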
MBD2 inh – MBD2-methylated oligo binding inhibition | TR-FRET, MBD2 binding to methylated oligonucleotide | inhibition, % at 4.4 µM | actives 0.31% (n = 370,000) | AID 686964; in the data active = inhibition above about 13%
LEDGF integ inh – blocks HIV-1 LEDGF/p75-dependent DNA integration; TR-FRET IN-LEDGF/p75 DNA integration, Eu/Cy5; inhibition, % at 3.7 µM; actives 0.64% (n = 370,000); AID 743269;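 active = inhibition above the screen-wide mean plus 3 SD, cut at about 13% in these data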;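 also: signal is the Cy5 over europium emission ratio at 671 and 618 nm; 0% = plate median of compound wells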
UHRF1 binding – UHRF1 methyl-DNA binding inhibition; Q96T88; UHRF1 binding to methylated oligo, TR-FRET; inhibition, % at 4.4 µM; actives 0.75% (n = 370,000); AID 687016; in the data active = inhibition above about 21%;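 also: UHRF1 SRA domain binding a hemimethylated CpG hairpin DNA probe; 0% = median of test compound wells and 100% = reference inhibitor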
Target sequence (Q96T88 whole entry, looked up, the tested form may be a part): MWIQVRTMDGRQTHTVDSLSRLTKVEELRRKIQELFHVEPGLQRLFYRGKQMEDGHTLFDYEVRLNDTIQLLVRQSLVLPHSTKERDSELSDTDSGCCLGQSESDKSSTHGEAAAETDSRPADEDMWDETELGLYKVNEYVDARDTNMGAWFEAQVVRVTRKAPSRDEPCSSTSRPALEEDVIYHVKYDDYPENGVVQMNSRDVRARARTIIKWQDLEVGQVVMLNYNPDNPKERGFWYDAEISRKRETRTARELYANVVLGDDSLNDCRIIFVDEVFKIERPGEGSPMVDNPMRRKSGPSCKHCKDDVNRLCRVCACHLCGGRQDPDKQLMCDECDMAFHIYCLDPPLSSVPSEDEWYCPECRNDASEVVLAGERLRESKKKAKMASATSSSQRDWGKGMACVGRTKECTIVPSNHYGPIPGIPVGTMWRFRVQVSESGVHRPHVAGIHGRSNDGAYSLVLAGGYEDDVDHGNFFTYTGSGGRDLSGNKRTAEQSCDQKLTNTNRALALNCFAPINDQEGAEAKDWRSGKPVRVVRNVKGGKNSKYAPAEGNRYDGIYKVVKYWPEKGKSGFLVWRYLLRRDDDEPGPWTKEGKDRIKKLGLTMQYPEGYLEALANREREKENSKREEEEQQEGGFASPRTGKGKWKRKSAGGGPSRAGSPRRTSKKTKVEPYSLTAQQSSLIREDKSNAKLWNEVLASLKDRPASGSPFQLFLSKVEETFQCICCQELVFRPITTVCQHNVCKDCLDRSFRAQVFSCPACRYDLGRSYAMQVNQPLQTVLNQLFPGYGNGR
The depositor's hits bear a star; x = no result shown.

SMILES	PRMT1 inh	ABHD5 PLIN5 PPI	rCAG binder	MBD2 inh	LEDGF integ inh	UHRF1 binding
CCc1nnc(NC(=O)CSc2sc3c(O)cc(=O)[nH]c3c2C#N)s1	42*	0	57*	13*	13	35*
CC(c1ccccc1)N1CC[C@H]2C=CC[C@@H](C(=O)Nc3cccc(Cl)c3)[C@H]2C1=O (some centres not stated)	1	x	x	2	-1	3
Cc1nc(Cl)c(C(=O)NC(C)(C)C)c(C)c1Cl	2	-1	-1	4	-4	47*
Cn1c(O)c(C2=c3ccccc3=NC2=O)[nH]c1=S	-1	0	1	-4	0	1
COC(=O)[C@]12C[C@H](CC(=O)N3CCN(C(=O)C4CC4)CC3)C(=O)N(Cc3ccccc3)C1=C[C@H](COCc1ccccc1)O[C@@H]2C	-6	x	1	5	1	-1
CC(C)(C)NC(=O)C1N(c2cccnc2)C(=O)C2C(C(=O)Nc3ccccc3F)C3(C)C=CC21O3 (configuration not stated)	22*	4	-4	-1	-2	-3
O=C(O)COc1cccc(/C=C2/SC(=S)N(Cc3ccccc3)C2=O)c1	6	-7	52*	5	7	8
COC(=O)[C@]12C[C@H](CC(=O)N3CCCCC3)C(=O)N(CCc3ccc(OC)c(OC)c3)C1=C[C@H](COCc1ccccc1)O[C@@H]2C	0	x	2	-5	0	-2
Cc1ccc(CNC(=O)C2CCN(S(=O)(=O)c3c(C)noc3/C=C/c3ccco3)CC2)cc1	3	20	20	-2	6	0
Cc1ccccc1CN(C)CCS(=O)(=O)c1cc(Cl)ccc1Cl	1	23*	5	4	0	1
COc1ccc(C(=O)NNC(=O)CCCCC(=O)NNC(=O)c2ccc(OC)cc2)cc1	-1	3	2	8	4	22*
COc1ccc(/C=C(\NC(=O)/C=C/c2ccco2)C(=O)NCCc2nc3ccccc3[nH]2)cc1	6	23*	4	-4	1	-1
Cc1c(Cl)cccc1NC(=O)CSc1nncn1-c1ccccn1	24*	6	0	5	-6	4
CSc1ccc(/C=N/NC(=O)CNc2cccc3ccccc23)cc1	1	-6	13	-1	-6	-6
CCOC(=O)C1(Cc2cccc(OC)c2)CCN(C/C=C/c2ccccc2)CC1	0	1	-10	3	-2	33*
O=Cc1ccc(-c2cccc(C(=O)O)c2)o1	7	-2	-1	-1	-3	8
Cc1cc(Nc2cccc(Cl)c2)nc(NCc2ccccc2)n1	-1	22*	3	2	3	-2
CC(C)N1CCC(N2CCN(Cc3cccc4nonc34)CC2CCO)CC1 (configuration not stated)	4	-2	0	-2	-13	79*
COc1ccc(N2C(=O)CC(NCC#N)C2=O)cc1 (configuration not stated)	12	-2	-1	-1	-3	2
CC1CC(C)CN(C(=O)c2ccncc2)C1 (configuration not stated)	0	7	1	2	-4	-1
O=C(CCS(=O)(=O)c1ccccc1)Nc1ccc(F)cc1Cl	1	x	2	-5	3	-1
C=CCSC1=C(C#N)C(c2ccccc2C)CC(=O)N1 (configuration not stated)	7	-23	4	-1	0	1
N#Cc1ccc(/C=C2\CC3(OC(=O)c4ccc(Cl)cc4)CCCN2C3)cc1 (configuration not stated)	-5	x	4	-7	1	-3
Cc1ccc(/C=C/C(=O)c2ccc(C)cc2)cc1	-1	8	0	-7	-5	-3
N#CC1=C(N)Oc2cc(N)ccc2C1c1ccc(F)cc1F (configuration not stated)	24*	-1	2	-5	6	-7
SMILES	PRMT1 inh	ABHD5 PLIN5 PPI	rCAG binder	MBD2 inh	LEDGF integ inh	UHRF1 binding
CCCC(=O)OC[C@H]1CN([C@H](C)c2ccccc2)S(=O)(=O)c2c(F)cccc2O1	-1	x	1	-1	2	0
Cc1nc2sc(C(c3ccco3)N3CCN(c4ccccc4)CC3)c(O)n2n1 (configuration not stated)	7	2	5	3	-2	6
C[C@@H]1C=CCCO[C@]12C(=O)N(Cc1ccc(Br)cc1)c1ccccc12	3	x	1	2	-2	5
COc1ccc(NC(=O)CCc2nnc3ccc(NCc4ccco4)nn23)cc1	-3	1	0	-2	4	-3
COC(=O)CC1OCC=C2CN3CCC45C6=CC(=O)C(=O)C([N+](=O)[O-])=C6NC4C1C2CC35 (configuration not stated)	30*	-36	6	16*	-3	20
COc1c([N+](=O)[O-])c(=O)oc2ccccc12	-1	-3	-1	-4	-2	-1
COc1ccc(C(=O)N/C(=C/c2ccco2)C(=O)NCc2ccco2)cc1	25*	10	11	-1	9	3
O=C(Nc1ccccc1)/C(=C\c1ccc2c(c1)OCO2)NC(=O)c1ccco1	0	-5	-1	-1	-1	-2
CCCCn1c(N)c(N(CCOC)C(=O)C2CCN(S(=O)(=O)c3ccc(Cl)cc3)CC2)c(=O)[nH]c1=O	3	0	-3	7	3	24*
C/C(=N\NC(=O)c1ccc(Cl)c(Cl)c1)c1ccc(Br)s1	-5	-5	-1	-7	2	-2
Cc1nc2ccccc2n1CCc1nc2c3ccccc3nc(=S)n2[nH]1	2	-11	6	-1	-3	22*
CC(=O)ON=C1C=CC(=C(C#N)c2ccccc2)C=C1	24*	-8	3	-1	-1	-5
CCCCCCC(=O)NC1CCCCN(Cc2ccc(C)cc2)C1=O (configuration not stated)	-3	x	-1	0	-2	0
COC(=O)COc1coc(CN2CCN(c3cccc(Cl)c3)CC2)cc1=O	-3	-3	-5	5	7	21*
CCn1c(SCC(=O)N2CCCc3ccccc32)nnc1-c1cccs1	5	2	-8	8	3	21*
Clc1ccc2c(c1)C(N1CCNCC1)Cc1ccccc1S2 (configuration not stated)	x	33*	x	x	x	x
CCCCC[C@@H]1C=C(C(=O)O)[C@H](c2ccc(CC)cc2)N1S(=O)(=O)c1ccc(C)cc1	3	8	8	-1	-3	2
C[C@H]1[C@@H](OC(=O)Nc2ccccc2C(F)(F)F)CC[C@@]23CCCN2C(=O)CCC[C@@H]13	-3	x	x	-1	3	2
